Source: PubChem BioAssay
This is a sample that favours compounds with a hit; in the whole collection about 2.7% have one here.
ERG-DNA inh – blocks human ERG Ets domain binding to DNA. P11308. fluorescence polarization, His-ERG Ets domain / labelled DNA. Potency, µM (doses to about 76.9 µM), for the others: at the top dose FP activity, negative = inhibition, actives largely listed as inhibitors. hit rate 0.028% among 370,000. AID 624246; active = well fitted inhibition curve with a large enough effect in the polarisation, with a control signal flat; inconclusive = small, poorly fitted or top-dose-only effect, or effect the other way, or a change in a side signal; inactive = no such curve, though single readings can be large or run the other way; the % refers to the polarisation;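 note: polarization taken with two DNA probes labelled with fluorescein and Texas red; potency is the fitted concentration of half-maximal effect; % of control where 0% means no effect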
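His-tagged ERG Ets domain (1 uM in the protein solution; 300mM KCl, 50mM Tris-HCl, 1mM EDTA, 1mM DTT, pH 7.5) received compound, then a probe mix of 5 nM fluorescein-DNA and 100nM Texas-615-DNA. Fluorescence polarization was read for both dyes.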
12-LOX inh – blocks human arachidonate 12S-lipoxygenase. P18054. purified 12hLO, xylenol orange hydroperoxide absorbance. hit rate 1.1% among 580,000. Potency, µM (series often up to 108 µM), without a hit: top-dose activity change, negative = inhibition, hits mostly inhibitors; note: potency is the fitted concentration of half-maximal effect; % is set by controls: 0 for no effect and ±100 for the full control effect
Target sequence (P18054 whole entry, looked up): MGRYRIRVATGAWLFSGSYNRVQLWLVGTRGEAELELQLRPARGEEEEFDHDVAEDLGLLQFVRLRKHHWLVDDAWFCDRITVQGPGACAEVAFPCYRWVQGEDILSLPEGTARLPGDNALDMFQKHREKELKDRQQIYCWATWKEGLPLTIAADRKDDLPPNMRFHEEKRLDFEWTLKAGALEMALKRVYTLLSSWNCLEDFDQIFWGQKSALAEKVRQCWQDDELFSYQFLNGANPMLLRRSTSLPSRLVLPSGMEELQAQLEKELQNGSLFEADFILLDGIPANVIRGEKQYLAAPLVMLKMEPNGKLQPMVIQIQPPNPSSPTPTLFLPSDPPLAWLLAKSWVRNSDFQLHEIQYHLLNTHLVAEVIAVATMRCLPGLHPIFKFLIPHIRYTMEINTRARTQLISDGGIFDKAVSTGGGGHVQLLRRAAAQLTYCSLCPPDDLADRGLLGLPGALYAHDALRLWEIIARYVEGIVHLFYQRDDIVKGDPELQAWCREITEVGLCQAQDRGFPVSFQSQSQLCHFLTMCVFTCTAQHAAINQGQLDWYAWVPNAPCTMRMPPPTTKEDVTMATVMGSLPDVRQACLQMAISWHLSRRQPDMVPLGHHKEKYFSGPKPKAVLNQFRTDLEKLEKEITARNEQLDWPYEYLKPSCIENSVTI
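Hydroperoxide product was detected by ferrous iron/xylenol orange as the 573 to 405 nm absorbance ratio. Arachidonic acid at 40 uM (final) was turned over for 30 min at room temperature by 150 nM human 12hLO, pH 7.0 Hepes buffer, after 15 min compound preincubation.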
Nrf2 ARE act – Nrf2 pathway activation; AREc32 ARE-luciferase reporter (MCF7-derived line), luminescence, 24 h; Potency, µM (doses to about 46.1 µM), inactives show top-dose activation, usual class: activators; hit rate 0.31% among 410,000; note: potency is the fitted concentration of half-maximal effect; % of control where 0% means no effect; nearly all actives have a fitted effect of over 65% in size
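Quantitative high-throughput format: AREc32 reporter cells, 1000 per well, received compound by pin transfer and were incubated 24 hr at 37 deg C, 5% CO2, before Steady-Glo luminescence detection.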
LDHA inh – LDHA (human) enzyme inhibition | AID 1347041 | purified LDHA, NADH/diaphorase-resazurin fluorescence; hits give low values | activity change, % (values are at about 110 or 230 µM) | P00338 | hit rate 0.15% among 480,000; in the data active = activity change below about -30%; inconclusive = mostly about -25% to -30%;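 note: plate controls were DMSO wells for no effect and wells without enzyme for full effect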
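Remaining NADH was detected by diaphorase (0.133 mg/mL) converting 37 µM resazurin to fluorescent resorufin, read at 0 and 20 minutes. The preceding 5-minute room-temperature reaction used 2 nM LDHA, 0.2 mM sodium pyruvate and 0.06 mM NADH at pH 7.4.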
A549 tox-1 – kills or reduces viability of A549 cells in Nrf2 counter-screen; Potency, µM (highest dose often 46 µM), inactives show top-dose activity change, negative = cytotoxicity, hits mostly inhibitors; A549 ARE-Fluc cells, CellTiter-Fluor viability, 18-24 h; hit rate 0.16% among 390,000; note: potency is the fitted concentration of half-maximal effect; % is set by controls: 0 for no effect and ±100 for the full control effect
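Cytotoxicity counterscreen: CellTiter-Fluor fluorescence was measured in A549 ARE_Fluc cells after 18-24 h of compound exposure in a concentration series. The subsequent BugLite luminescent read reports ARE-luciferase activity.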
Nrf2 block – inhibitors of Nrf2 signaling; A549 ARE-Fluc reporter, luciferase luminescence, 18-24 h; Potency, µM (titrated, usually from 46 µM), for inactives: top-dose activity change, negative = inhibition, usual class: inhibitors; hit rate 2.1% among 360,000; AID 504444; note: potency is the fitted concentration of half-maximal effect; % is set by controls: 0 for no effect and ±100 for the full control effect; nearly all actives have a fitted effect of over 60% in size
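Reporter: ARE-Fluc in A549. Exposure: 18-24 h, 37 °C, 5% CO2, 5% FBS OPTI-MEM. Readouts: fluorescent cytotoxicity (CellTiter-Fluor), then luminescent Nrf2 signal after BugLite.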
FLuc counter 3 – firefly luciferase inhibition, Nrf2 hit validation. hit rate 4% among 1,400. AID 720522. Potency, µM (series often up to 57.5 µM), without a hit: at the highest dose activity change, negative = inhibition, usual class: inhibitors. shares compounds with Nrf2 block. purified firefly luciferase, luminescence inhibition; note: potency is the fitted concentration of half-maximal effect; % is set by controls: 0 for no effect and ±100 for the full control effect; nearly all actives have a fitted effect of over 65% in size
A549 tox-2 – counter-screen for Nrf2 inhibitors: cytotoxicity in A549 ARE cells; Potency, µM (highest dose often 46.1 µM), inactives show top-dose activity change, negative = cytotoxicity, most hits filed as inhibitors; A549 ARE-Fluc cells, cytotoxicity counterscreen; shares compounds with Nrf2 block; AID 720523; hit rate 2% among 1,400;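 note: potency is the fitted concentration of half-maximal effect; cells exposed to compounds for 18 to 24 hours; % is set by controls: 0 for no effect and ±100 for the full control effect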
Nrf2 ARE inh – Nrf2 inhibition confirmed, A549 ARE-luciferase; shares compounds with Nrf2 block; A549 ARE-firefly luciferase reporter, luminescence; Potency, µM (series often up to 46.1 µM), inactives show at the highest dose activity change, negative = inhibition, hits mostly inhibitors; hit rate 74% among 1,400; note: potency is the fitted concentration of half-maximal effect; % is set by controls: 0 for no effect and ±100 for the full control effect; nearly all actives have a fitted effect of over 65% in size
Active calls of the source: *; [ ] = dose if it differs, or a comment. Unless noted, calls come from the whole dose curve; as a rule, active = well fitted curve in the direction sought with a large enough effect; inconclusive = small, poorly fitted or top-dose-only effect, or another doubt; inactive = no such curve, though single readings can be large; an effect the other way counts as inactive or inconclusive.

For COc1cc(OC)cc(-c2cc3nc(C)c(CCC(=O)Nc4ccc(F)c(Cl)c4)c(C)n3n2)c1 the results were ERG-DNA inh -6%, 12-LOX inh -7%, Nrf2 ARE act -5%, LDHA inh 5, A549 tox-1 -1%, Nrf2 block 2.1µM*, FLuc counter 3 inconclusive, A549 tox-2 -5% and Nrf2 ARE inh 5.8µM*.
Screening COc1cc(OC)c(/C=C/c2cc3ccccc3c[n+]2C)c(OC)c1 returned LDHA inh -22, FLuc counter 3 3%, A549 tox-2 inconclusive and Nrf2 ARE inh 4.6µM*.
COc1cc(NC(=O)c2ccc(-c3nc(CSc4ccccc4)c(C)o3)cc2)cc(OC)c1 was read as ERG-DNA inh 5%, 12-LOX inh -20%, Nrf2 ARE act 0%, LDHA inh -1, A549 tox-1 0%, Nrf2 block 7.3µM*, FLuc counter 3 -15%, A549 tox-2 -8% and Nrf2 ARE inh 7.3µM*.
O=[N+]([O-])c1ccc(CN2CCN(c3ccc([N+](=O)[O-])cc3)CC2)cc1 was read as ERG-DNA inh -4%, 12-LOX inh 3.5µM*, Nrf2 ARE act 2%, LDHA inh -15, A549 tox-1 -24%, Nrf2 block 7.3µM*, FLuc counter 3 -1% and A549 tox-2 -16%.
For C=CCSc1ncc(-c2ccccc2)cn1 the results were ERG-DNA inh -6%, 12-LOX inh -11%, Nrf2 ARE act 3%, LDHA inh 0, A549 tox-1 0% and Nrf2 block inconclusive.
Oc1ccc(Br)cc1/C=N/n1c(-c2ccccc2)n[nH]c1=S was read as ERG-DNA inh 9%, 12-LOX inh inconclusive, Nrf2 ARE act -1%, LDHA inh -4, A549 tox-1 6% and Nrf2 block 2%.
`OCC[n+]1ccc(/C=C/c2c[nH]c3ccccc23)cc1` gave ERG-DNA inh -1%, 12-LOX inh inconclusive, Nrf2 ARE act -1%, LDHA inh 23, A549 tox-1 inconclusive, Nrf2 block 6.5µM*, FLuc counter 3 0%, A549 tox-2 inconclusive and Nrf2 ARE inh 8.2µM*.
Screening CC1(C)O[C@@H]2C[C@H]3[C@@H]4CCC5=CC(=O)CC[C@]5(C)[C@@]4(F)[C@@H](O)C[C@]3(C)[C@]2(C(=O)CCl)O1 returned ERG-DNA inh 12%, 12-LOX inh -1%, Nrf2 ARE act 1%, LDHA inh -1, A549 tox-1 -12%, Nrf2 block 0.012µM*, FLuc counter 3 3%, A549 tox-2 -11% and Nrf2 ARE inh 0.0082µM*.
For Cc1ccccc1/C=C/c1cc[n+](C)cc1 the results were ERG-DNA inh -4%, 12-LOX inh inconclusive, Nrf2 ARE act 14%, LDHA inh -6, A549 tox-1 -8%, Nrf2 block 1.3µM*, FLuc counter 3 4%, A549 tox-2 -13% and Nrf2 ARE inh 23µM*.
Screening Cc1ccc(Sc2ccc(N=CN(C)C)cc2)cc1C returned 12-LOX inh inconclusive and LDHA inh 8.
Screening Cc1ccccc1NC(=O)c1ccc(CNS(=O)(=O)c2ccc3c(c2)C(C)(C)C(=O)N3C)cc1 returned ERG-DNA inh 3%, 12-LOX inh -25%, Nrf2 ARE act 0%, LDHA inh 1, A549 tox-1 0% and Nrf2 block -5%.
Screening COc1ccc(-c2cc3nc(C)c(CCC(=O)Nc4ccc5c(c4)OCO5)c(C)n3n2)c(OC)c1 returned 12-LOX inh 17% and LDHA inh 2.
CCCCCc1ccc(OCCOCCn2c[n+](C)c3ccccc32)c(CCCCC)c1 was read as ERG-DNA inh -4%, Nrf2 ARE act -5%, LDHA inh 0, A549 tox-1 -25%, Nrf2 block 7.3µM*, FLuc counter 3 -1% and A549 tox-2 inconclusive.
For Cc1c(-c2ccccc2)nn2c1NC(=O)CC2C(=O)Nc1ccccc1Cl (configuration not stated) the results were 12-LOX inh inconclusive and LDHA inh 1.
COc1ccc(CCN(C)C(=O)c2cccc(S(=O)(=O)N3CCN(c4ccc(F)cc4)CC3)c2)cc1OC was read as ERG-DNA inh -4%, 12-LOX inh -6%, Nrf2 ARE act 4%, LDHA inh -1, A549 tox-1 -11%, Nrf2 block 7.3µM*, FLuc counter 3 -1%, A549 tox-2 -9% and Nrf2 ARE inh 5.2µM*.
CCSc1nc(N)c2c(n1)NC1=C(C(=O)CC(C)(C)C1)C2c1cccs1 (configuration not stated) was read as 12-LOX inh -8% and LDHA inh -3.
O=C(NN1C(=O)c2cc(Br)ccc2NC1c1ccccc1Cl)c1ccncc1 (configuration not stated) was read as 12-LOX inh -20%, Nrf2 ARE act 10%, LDHA inh 0, A549 tox-1 -2% and Nrf2 block 20%.
For COc1cc(CN(C)c2ncnc3sccc23)ccc1OC(F)F the results were ERG-DNA inh 6%, 12-LOX inh -24%, Nrf2 ARE act 3%, LDHA inh -1, A549 tox-1 -16%, Nrf2 block 9.2µM*, FLuc counter 3 -4%, A549 tox-2 1% and Nrf2 ARE inh 8.2µM*.
CN(C)S(=O)(=O)c1cccc(NC(=O)c2cccc(S(=O)(=O)N3CCc4ccccc43)c2)c1 was read as ERG-DNA inh 16%, 12-LOX inh -2%, Nrf2 ARE act 3%, LDHA inh -1, A549 tox-1 -12%, Nrf2 block 4.6µM*, FLuc counter 3 0%, A549 tox-2 -10% and Nrf2 ARE inh 16µM*.
Screening O=S(=O)(c1ccc(-c2csc(=Nc3ccc(OC(F)(F)Cl)cc3)n2CCCO)cc1)N1CCCC1 returned ERG-DNA inh -3%, 12-LOX inh inconclusive, Nrf2 ARE act -3%, LDHA inh 8, A549 tox-1 inconclusive, Nrf2 block 6.5µM*, FLuc counter 3 -7%, A549 tox-2 inconclusive and Nrf2 ARE inh 7.3µM*.
